Measured values from PubChem BioAssay (Tox21).
Records with an inconclusive call do not appear. The source made the active and inactive calls. Unless noted, calls follow the shape of the full dose curve.

Tests used:
[1] = Nuclear factor erythroid 2-related factor 2/antioxidant responsive element (Nrf2/ARE) small molecule agonists: qHTS cell viability counter screen in human keratinocytes (AID 1919968; active = well fitted curve in the direction sought with a large enough effect in the repeat runs; an effect the other way counts as inactive or inconclusive; also: nearly all actives have a fitted effect of over 55% in size)
Summary of the method: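 In human HaCaT keratinocytes stably expressing an ARE-driven luciferase, compound exposure lasted 23 h at 37 C under 5% CO2. Viable cells are quantified with a protease-based fluorogenic reagent (CellTiter-Fluor) read 1 h after addition.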

[2] = Nuclear factor erythroid 2-related factor 2/antioxidant responsive element (Nrf2/ARE) small molecule agonists: luciferase reporter gene qHTS assay in human keratinocytes (AID 1919969); also: nearly all actives have a fitted effect of over 35% in size
[3] = biological target: Gonadotropin-releasing hormone receptor (Homo sapiens) (UniProt P30968); assay: Human gonadotropin-releasing hormone receptor (GnRHR) small molecule agonists, calcium flux assay in GnRHR-HEK293 cells (AID 1920063); also: nearly all actives have a fitted effect of over 35% in size
Chain of Gonadotropin-releasing hormone receptor (Homo sapiens) (P30968 whole entry, looked up): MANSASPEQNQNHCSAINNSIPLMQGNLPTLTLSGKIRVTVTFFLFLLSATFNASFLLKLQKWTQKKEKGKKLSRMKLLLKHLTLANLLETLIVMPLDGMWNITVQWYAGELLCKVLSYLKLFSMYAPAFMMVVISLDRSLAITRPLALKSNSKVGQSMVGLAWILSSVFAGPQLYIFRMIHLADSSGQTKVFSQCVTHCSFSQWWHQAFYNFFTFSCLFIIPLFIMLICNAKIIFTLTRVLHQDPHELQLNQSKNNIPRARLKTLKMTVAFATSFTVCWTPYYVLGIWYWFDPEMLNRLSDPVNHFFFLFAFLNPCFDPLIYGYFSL
Summary of the method: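 Intracellular calcium rise is the read-out: engineered human GnRHR HEK293 cells, dye-loaded, are exposed to DMSO-dissolved compounds and fluorescence at Ex/Em 480/540 is tracked for 3 min.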

[4] = biological target: KiSS-1 receptor (Homo sapiens) (UniProt Q969F8); assay: Human kisspeptin (KISS1R) small molecule agonists, calcium flux assay in KISS1R-HEK293 cells (AID 1920064; active = well fitted curve in the direction sought with a large enough effect in the repeat runs; an effect the other way counts as inactive or inconclusive)
Chain of KiSS-1 receptor (Homo sapiens) (Q969F8 whole entry, looked up): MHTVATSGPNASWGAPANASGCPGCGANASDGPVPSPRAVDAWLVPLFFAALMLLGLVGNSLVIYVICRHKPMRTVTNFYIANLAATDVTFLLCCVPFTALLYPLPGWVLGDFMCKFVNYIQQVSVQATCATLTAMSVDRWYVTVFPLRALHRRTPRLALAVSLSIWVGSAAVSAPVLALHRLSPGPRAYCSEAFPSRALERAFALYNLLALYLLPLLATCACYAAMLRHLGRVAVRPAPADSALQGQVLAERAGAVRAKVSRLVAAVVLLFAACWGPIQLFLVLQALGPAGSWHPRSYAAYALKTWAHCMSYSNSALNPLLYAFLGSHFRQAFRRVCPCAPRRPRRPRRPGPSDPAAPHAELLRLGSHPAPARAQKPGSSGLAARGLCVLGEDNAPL
Summary of the method: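 Concentration-response testing used 15 concentrations in triplicate on human KISS1R-expressing HEK293 cells. Calcium-dependent fluorescence (Ex/Em 480/540) was followed kinetically for 3 min after compound transfer.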

[5] = G protein-coupled receptor (GPCR) small molecule agonists, calcium flux assay: HEK293 wild type cell line counter screen (AID 1920065)
Summary of the method: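 Fluorescence intensity signals activation. After overnight (18 h) culture and a 1 h calcium dye load at 37 C, compounds are added by pin tool and the plate read at 480/540 nm for 3 min in 1 s steps.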

[6] = p53 small molecule agonists, cell-based qHTS assay with human liver microsomes (AID 1963577);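 also: p53 response element beta-lactamase reporter cells with liver microsomes plus NADPH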
Summary of the method: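 Metabolically competent format: test substances, human liver microsomes and NADPH (both 0.5 mg/mL final) incubated with p53RE-bla cells 16 h at 37 C. Beta-lactamase reporter signal then quantified by fluorescence.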

[7] = p53 small molecule agonists, cell-based qHTS assay with rat liver microsomes (AID 1963578)
Summary of the method: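 Each plate received p53RE-bla cells, then compound, then rat liver microsomes and NADPH (both 0.5 mg/mL final). Plates were held 16 h at 37 C, and beta-lactamase activity was detected with LiveBLAzer over 2 h.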

[8] = p53 small molecule agonists, cell-based qHTS assay with human liver microsomes: qHTS cell viability counter screen (AID 1963579); also: nearly all actives have a fitted effect of over 45% in size
Summary of the method: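 Tox21 library compounds, delivered from DMSO stocks, were tested on p53RE-bla cells together with 0.5 mg/mL human liver microsomes and 0.5 mg/mL NADPH (final) over 16 h at 37 C; CellTiter-Glo luminescence served as the cytotoxicity measure.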

[9] = p53 small molecule agonists, cell-based qHTS assay with rat liver microsomes: qHTS cell viability counter screen (AID 1963580); also: nearly all actives have a fitted effect of over 45% in size
Summary of the method: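 Cytotoxicity counter screen: intracellular ATP read by CellTiter-Glo luminescence in the p53 reporter wells. HCT-116 p53RE-bla cells were treated for 16 h at 37 C alongside rat liver microsomes and NADPH, each 0.5 mg/mL final.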

[10] = p53 small molecule agonists, cell-based qHTS assay: qHTS cell viability counter screen (AID 1963581); also: nearly all actives have a fitted effect of over 45% in size
Summary of the method: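 Luminescence from CellTiter-Glo, reflecting ATP content, serves as the cytotoxicity measure; it is taken after the 2 h reporter substrate step in HCT-116 p53RE-bla cells dosed for 16 h at 37 C.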

[11] = p53 small molecule agonists, cell-based qHTS assay (AID 1963582; active = well fitted activation curve with a large enough effect in the signal ratio in the repeat runs, not every such curve was filed as active; the % refers to the signal ratio)
Summary of the method: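 After plating, p53RE-bla cells sat 5 h in the incubator; compounds or DMSO vehicle were pinned in; a 16 h incubation at 37 C followed; FRET substrate was added and, 2 h later at RT, fluorescence was measured.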

[12] = biological target: 5-hydroxytryptamine receptor 2A (Homo sapiens) (UniProt P28223); assay: 5-hydroxytryptamine receptor 2A (HTR2A) small molecule antagonists, cell-based qHTS assay (AID 1963586); also: nearly all actives have a fitted effect of over 45% in size
Chain of 5-hydroxytryptamine receptor 2A (Homo sapiens) (P28223 whole entry, looked up): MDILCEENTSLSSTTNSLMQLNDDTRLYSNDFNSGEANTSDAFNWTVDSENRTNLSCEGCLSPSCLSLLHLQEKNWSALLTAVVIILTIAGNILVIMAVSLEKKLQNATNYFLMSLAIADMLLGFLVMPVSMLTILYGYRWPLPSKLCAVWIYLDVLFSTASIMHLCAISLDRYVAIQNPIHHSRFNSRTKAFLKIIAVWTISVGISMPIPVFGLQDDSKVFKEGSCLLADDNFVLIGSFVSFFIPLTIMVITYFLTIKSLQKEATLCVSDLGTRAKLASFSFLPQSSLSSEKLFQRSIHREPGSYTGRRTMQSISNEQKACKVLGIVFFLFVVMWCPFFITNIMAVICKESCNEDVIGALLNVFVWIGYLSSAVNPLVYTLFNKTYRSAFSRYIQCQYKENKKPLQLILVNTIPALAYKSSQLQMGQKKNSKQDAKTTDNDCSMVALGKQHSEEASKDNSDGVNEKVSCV
Summary of the method: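 CHO cells stably expressing human HTR2A were plated for 18 h at 37 C, then loaded with calcium dye for 1 h. Compounds were preincubated 5 min at room temperature before DOI (4 nM solution) was added. Kinetic fluorescence was read for 3 min.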

[13] = biological target: Muscarinic acetylcholine receptor M1 (Homo sapiens) (UniProt P11229); assay: Cholinergic receptor muscarinic 1 (CHRM1) small molecule antagonists, cell-based qHTS assay (AID 1963588); also: nearly all actives have a fitted effect of over 40% in size
Chain of Muscarinic acetylcholine receptor M1 (Homo sapiens) (P11229 whole entry, looked up): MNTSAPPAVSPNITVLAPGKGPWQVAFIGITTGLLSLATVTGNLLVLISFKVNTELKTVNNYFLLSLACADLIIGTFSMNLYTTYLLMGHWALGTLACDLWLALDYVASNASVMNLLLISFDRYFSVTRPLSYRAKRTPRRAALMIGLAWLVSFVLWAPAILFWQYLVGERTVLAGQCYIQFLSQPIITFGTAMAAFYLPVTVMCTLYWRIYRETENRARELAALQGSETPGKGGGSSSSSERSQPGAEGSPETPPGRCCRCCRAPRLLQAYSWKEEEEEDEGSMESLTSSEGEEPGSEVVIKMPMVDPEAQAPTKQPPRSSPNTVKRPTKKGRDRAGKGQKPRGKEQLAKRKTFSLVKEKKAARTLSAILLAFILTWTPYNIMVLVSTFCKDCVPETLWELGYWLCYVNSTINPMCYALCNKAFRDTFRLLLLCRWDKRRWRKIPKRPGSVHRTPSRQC
Summary of the method: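 Compounds were tested at 15 concentrations in three independent runs. Dye-loaded CHRM1-CHO cells were exposed 5 min at room temperature before stimulation by acetylcholine added at 50nM. Intracellular calcium was read kinetically on FDSS for 3 min.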

[14] = cAMP Responsive Elements (CRE) small molecule agonists, cell-based qHTS assay (AID 1963590)
Summary of the method: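 Compound exposure lasted 3 h at 37 C/5% CO2 in CRE-bla HEK 293T cells grown in assay medium with 10% dialyzed FBS and 25 mM HEPES. Reporter signal came from LiveBLAzer B/G FRET substrate, 2 h, room temperature.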

[15] = cAMP Responsive Elements (CRE) small molecule antagonists, cell-based qHTS assay (AID 1963591; active = well fitted inhibition curve with a large enough effect in the signal ratio in the repeat runs, not every such curve was filed as active; the % refers to the signal ratio)
Summary of the method: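 Stimulation used NKH477 at a final 0.25 uM for 3 h in compound-treated CRE-bla HEK293T cells, seeded 18 h beforehand. Reporter activity was measured with LiveBLAzer B/G FRET substrate after 2 h at room temperature.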

[16] = biological target: Beta-2 adrenergic receptor (Homo sapiens) (UniProt P07550); assay: Adrenergic beta2 receptor (ADRB2) small molecule antagonists, cell-based qHTS assay (AID 1963592); also: series mostly up to about 92 µM; nearly all actives have a fitted effect of over 50% in size
Chain of Beta-2 adrenergic receptor (Homo sapiens) (P07550 whole entry, looked up): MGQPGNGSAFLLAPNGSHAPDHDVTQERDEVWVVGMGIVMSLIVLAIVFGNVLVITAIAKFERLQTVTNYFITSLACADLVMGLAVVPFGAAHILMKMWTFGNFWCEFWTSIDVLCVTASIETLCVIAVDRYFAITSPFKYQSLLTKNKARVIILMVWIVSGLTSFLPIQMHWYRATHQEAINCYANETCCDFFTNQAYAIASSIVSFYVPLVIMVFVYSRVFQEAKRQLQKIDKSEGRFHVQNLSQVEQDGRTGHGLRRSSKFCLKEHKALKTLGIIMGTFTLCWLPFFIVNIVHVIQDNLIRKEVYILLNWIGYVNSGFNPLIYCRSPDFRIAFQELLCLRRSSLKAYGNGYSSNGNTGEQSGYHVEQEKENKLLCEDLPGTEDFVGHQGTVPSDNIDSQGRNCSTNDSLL
Summary of the method: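 Assay format: CHO-ADRB2 cells, 18-20hr seeding at 37C/5% CO2, then compound plus 1nM isoproterenol agonist mix for 0.5hr RT. Homogeneous time-resolved fluorescence cAMP detection after 1hr, expressed as 665/615 nm ratio.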

[17] = biological target: D(2) dopamine receptor (Homo sapiens) (UniProt P14416); assay: Dopamine D2 receptor (DRD2) small molecule agonists, cell-based qHTS assay (AID 1963594); also: nearly all actives have a fitted effect of over 35% in size
Chain of D(2) dopamine receptor (Homo sapiens) (P14416 whole entry, looked up): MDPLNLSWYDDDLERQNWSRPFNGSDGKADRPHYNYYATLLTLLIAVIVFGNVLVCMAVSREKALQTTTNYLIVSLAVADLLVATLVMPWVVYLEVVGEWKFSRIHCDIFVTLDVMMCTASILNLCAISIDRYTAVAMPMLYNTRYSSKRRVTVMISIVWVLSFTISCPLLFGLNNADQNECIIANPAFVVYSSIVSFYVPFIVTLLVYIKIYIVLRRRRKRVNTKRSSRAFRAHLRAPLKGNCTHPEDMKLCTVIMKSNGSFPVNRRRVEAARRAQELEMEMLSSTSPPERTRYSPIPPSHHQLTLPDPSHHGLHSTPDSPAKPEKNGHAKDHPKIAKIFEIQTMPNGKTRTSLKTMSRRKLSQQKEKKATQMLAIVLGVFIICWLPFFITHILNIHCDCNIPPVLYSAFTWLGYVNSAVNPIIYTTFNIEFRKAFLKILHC
Summary of the method: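 cAMP accumulation in DRD2-HEK293 cells measured by HTRF after 1 h detection; compounds added 10 min before NKH477 (200nM […]) forskolin-analogue stimulation, 30 min at room temperature, with Ro20-1724 present at 0.1 mM final.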

[18] = biological target: D(2) dopamine receptor (Homo sapiens) (UniProt P14416); assay: Dopamine D2 receptor (DRD2) small molecule antagonists, cell-based qHTS assay (AID 1963595; active = well fitted inhibition curve with a large enough effect in the signal ratio in the repeat runs, with a control signal flat; the % refers to the signal ratio)
Summary of the method: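 Cells were plated and grown for 24 h at 37 °C. Ro20-1724 (0.1 mM final) went in first, then compound for 10 min. NKH477 (200 nM) with quinpirole (12 nM) followed for 30 min at RT, then HTRF detection reagents for 1 h.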

[19] = biological target: 5-hydroxytryptamine receptor 2A (Homo sapiens) (UniProt P28223); assay: 5-hydroxytryptamine receptor 2A (HTR2A) small molecule agonists, cell-based qHTS assay (AID 1963587); also: nearly all actives have a fitted effect of over 30% in size
Summary of the method: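 Kinetic calcium-flux fluorescence (2 min, 1 sec intervals) after compound addition in agonist mode. HTR2A-CHO cells were cultured 18 h, then dye-loaded 1 h at 37 C.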

[20] = biological target: Muscarinic acetylcholine receptor M1 (Homo sapiens) (UniProt P11229); assay: Cholinergic receptor muscarinic 1 (CHRM1) small molecule agonists, cell-based qHTS assay (AID 1963589); also: nearly all actives have a fitted effect of over 35% in size
Summary of the method: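 Fluorescent calcium dye reports M1 activation in stably transfected CHO cells. Compounds, 15 concentrations, added after 1 h dye loading at 37 C; kinetic reading at 1 sec intervals.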

Measured: Potency

C=CC=O
not listed: [19] | [20]
inactive: all other assays above

COC(=O)c1ccccc1C(=O)OC
not listed: [12] | [18]
inactive: all other assays above

CCN(C)N=O
not listed: [15] | [18] | [19]
inactive: all other assays above

O=c1c2ccccc2c(=O)c2c1cc(Cl)c1[nH]c3c([nH]c12)c(Cl)cc1c(=O)c2ccccc2c(=O)c13
not listed: [13] | [19]
inactive: all other assays above

COCC(=O)N(c1c(C)cccc1C)[C@H](C)C(=O)OC
not listed: [16] | [17] | [19]
inactive: all other assays above

COCC(=O)N(c1c(C)cccc1C)N1CCOC1=O
not listed: [15] | [19]
inactive: all other assays above

Nc1nc(=S)[nH][nH]1
not listed: [12] | [17]
inactive: all other assays above

Nc1cc(Cl)cc(Cl)c1
not listed: [13]
inactive: all other assays above
